FBW7 act = FBW7 E3 ligase activators, primary screen, biochemical, AlphaScreen, human. F-box/WD repeat-containing protein 7 (Homo sapiens), Q969H0. AlphaScreen FBW7–phospho-cyclin E peptide binding, activator screen. normalized activity (activation), % at 26.1 µM. 650,000 compounds, 0.13% hits. AID 1259310, 2017; in the data active = normalized activity above about 1.9%;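 also: purified mutant Fbw7 with reduced substrate affinity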
Target sequence (Q969H0 whole entry, looked up): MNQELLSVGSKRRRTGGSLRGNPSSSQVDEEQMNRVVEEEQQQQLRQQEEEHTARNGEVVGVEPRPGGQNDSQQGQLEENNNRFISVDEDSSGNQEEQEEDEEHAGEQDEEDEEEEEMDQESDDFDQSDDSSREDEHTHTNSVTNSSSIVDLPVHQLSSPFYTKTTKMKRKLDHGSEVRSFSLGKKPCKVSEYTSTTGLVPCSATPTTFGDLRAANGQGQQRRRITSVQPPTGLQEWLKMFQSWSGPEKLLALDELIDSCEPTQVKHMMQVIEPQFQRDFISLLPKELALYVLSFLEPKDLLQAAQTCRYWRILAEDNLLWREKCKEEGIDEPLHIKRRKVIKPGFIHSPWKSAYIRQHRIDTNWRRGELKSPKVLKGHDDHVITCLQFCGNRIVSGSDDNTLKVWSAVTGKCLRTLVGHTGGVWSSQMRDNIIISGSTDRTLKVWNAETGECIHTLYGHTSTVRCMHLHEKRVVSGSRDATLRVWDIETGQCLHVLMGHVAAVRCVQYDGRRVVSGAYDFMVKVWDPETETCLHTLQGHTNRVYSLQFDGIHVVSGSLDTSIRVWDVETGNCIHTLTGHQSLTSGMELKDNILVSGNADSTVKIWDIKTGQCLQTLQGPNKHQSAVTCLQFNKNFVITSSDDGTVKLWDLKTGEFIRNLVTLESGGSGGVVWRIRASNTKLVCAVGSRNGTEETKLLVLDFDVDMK
TEAD-YAP block = TEAD-YAP interaction inhibition, primary screen, TEAD-YAP interaction inhibitor project, luminescence, HEK-TIYL cells; TEAD-Gal4/YAP UAS-luciferase luminescence; inhibition, % at 9.12 µM; 640,000 compounds, 1.4% hits; in the data active = inhibition above about 32%
MITF inh = MITF inhibitors, primary screen, biochemical, AlphaScreen, human. AlphaScreen MITF homodimerization, bead proximity signal. inhibition, % at 2.6 µM. 650,000 compounds, 0.91% hits. AID 1259374, 2018; in the data active = inhibition above about 50%
GPR151 ag = activators of human GPR151, primary screen, cell-based, PathHunter beta-arrestin, luminescence | activation, % at 11.2 µM | AID 1508602, 2020 | G-protein coupled receptor 151 (Homo sapiens), Q8TDV0 | PathHunter beta-arrestin GPR151 cells | 650,000 compounds, 1% hits; in the data active = activation above about 4.9%
Numbers stand for hits; . = inactive; ! = not active in a repeat. Sampled rows, rich in hits. Any-hit rate of the full collection: about 3.5%.

SMILES	FBW7 act	TEAD-YAP block	MITF inh	GPR151 ag
CN1CCN(C(=O)c2ccc(-c3nc(NCCN4CCOCC4)c4ncn(-c5ccsc5)c4n3)cc2)CC1	.	.	.	.
COc1ccc([N+](=O)[O-])cc1NC(=O)c1ccc(C(C)(C)C)cc1	.	.	.	.
O=C(CCN1N=C(c2ccccc2)CCC1=O)NCc1ccc(Cl)cc1	.	.	.	.
CN(C)c1ccc(C(CNS(=O)(=O)c2ccc3c(c2)CCCC3)N(C)C)cc1 (stereo not given)	.	.	.	.
COc1ccccc1NCC(O)Cn1ccc2ccccc21 (stereo not given)	.	.	69	.
O=C1c2c(O)ccc(O)c2C(=O)c2c(NCCNCCO)ccc(NCCNCCO)c21	.	55	52!	.
CC(C(=O)Nc1ccc(Br)cc1Cl)N1C(=O)C2C3C=CC(C3)C2C1=O (stereo not given)	.	.	.	.
Oc1ccc(CCNc2nc(-c3ccc(N4CCOCC4)nc3)nc3c2ncn3-c2ccsc2)cc1	.	65	.	.
CCC(C)(C)NC(=O)CN(CCOC)C(=O)CCC(=O)Nc1nccs1	.	.	.	.
c1ccc(OCCNc2nc(N3CCOCC3)nc3c2ncn3-c2ccccc2)cc1	.	.	.	.
CCCNc1nc(N2CCCC(C(=O)N(CC)CC)C2)nc2c1ncn2-c1ccsc1 (stereo not given)	.	37	.	.
COc1ccc(N2C(=O)CC(Sc3nc(C)c4ccccc4n3)C2=O)cc1 (stereo not given)	.	53	.	.
COc1cc(/C=C2\C(=O)ON=C2C)ccc1O	.	.	60	.
CC1(C)Cc2c(sc(NC(=O)c3ccccc3)c2C(=O)O)CO1	.	46.5	.	.
COc1cc(OC)c(OC)cc1CNc1nc(C)c(-c2ccn(CCO)n2)s1	.	37	.	.
Cc1cnc(Nc2ccc(N3CCOCC3)cc2)nc1Nc1ccccc1	.	63	.	.
N#Cc1c(/N=C/c2ccc(O)c(O)c2)sc2c1CCCC2	.	43	.	.
Cc1cc(C(=O)NNC(=O)C(O)(c2ccccc2)c2ccccc2)cs1	1.9	.	.	.
Cc1cc(N2CCCC2)c(C)cc1/C=C\[N+](=O)[O-]	.	53.8	.	.
COc1ccccc1N(/C=C1\Sc2ccccc2C1=O)C(C)=O	.	79	.	.
Nc1nc2ccc(Cc3ccc4nc(N)sc4c3)cc2s1	.	41	.	.
c1cncc(CCNc2ccc3ncc(-c4ccc5ccccc5c4)n3n2)c1	.	.	.	.
COc1ccc(OC)c(NC(=O)CNC(=O)c2nn(-c3ccc(OC)c(OC)c3)c(=O)c3ccccc23)c1	.	39	.	.
COc1ccc(C2=NN(C(=O)CCC(=O)O)C(c3cccc(OC)c3OC)C2)cc1 (stereo not given)	.	.	.	.
COc1cc(-c2cnc3ccc(NCCCO)nn23)ccc1O	.	75	.	.
SMILES	FBW7 act	TEAD-YAP block	MITF inh	GPR151 ag
Cc1ccc(OC(=O)N2CCN3C(=O)[C@H](CO)NC(=O)[C@H]3C2)cc1	.	.	.	.
O=C(CSc1nc2cc(C(=O)N3CCN(c4ccccc4)CC3)ccc2c(=O)n1C1CCCCC1)c1ccccc1	.	.	.	.
COc1ccccc1Nc1nc(-c2ccccn2)cs1	.	.	.	.
CCOC(=O)C1=C(C)N=c2s/c(=C\c3ccc(I)cc3)c(=O)n2C1c1ccccc1OC (stereo not given)	.	.	.	.
O=C(CSc1ncccc1C(=O)O)c1ccc2c(c1)OCCO2	.	34	.	.
COc1cc(-c2nc3cnccn3c2NC2CCCC2)cc(OC)c1OC	.	32	.	.
CN1CCN(Cc2cccc(Oc3ccccc3)c2)CC1	.	.	.	.
Cc1ccc(S(=O)(=O)N(CC(=O)Nc2cccnc2)c2cccc(Cl)c2C)cc1	.	.	.	.
CCOc1cc(C2C(C#N)=C(N)OC3=C2C(=O)CC(C)(C)C3)c(C)cc1OC (stereo not given)	.	.	.	.
COc1cc(CN2CCN(c3ccccc3C)CC2)cc(OC)c1OC	.	.	.	.
COc1cc(/C=N/NC(=O)C(=O)NCC2CCCO2)cc(I)c1O (stereo not given)	.	.	.	.
COc1cc([N+](=O)[O-])cc(/C=N/NC(=O)c2ccc(F)cc2)c1O	.	54.2	63.1	.
CC(=O)c1cccc(-c2nc(NCc3cccc(C(F)(F)F)c3)c3ncn(-c4ccccc4)c3n2)c1	.	.	.	.
CN1CCc2c(sc(NC(=O)c3cc4ccccc4o3)c2-c2nc3ccccc3s2)C1	.	.	.	.
COc1ccc(S(=O)(=O)Nc2cccc(N(C)S(C)(=O)=O)c2)cc1C	.	.	.	.
CCN(CC)c1ccc(/C=N/NC(=O)c2ccc(F)cc2)c(O)c1	.	73	.	.
Cc1ncn(-c2ccc(Nc3ncc4cccc(-c5cnn(CC6CC6)c5)c4n3)cc2)n1	.	49.5	.	.
CC(C)n1cnc2c(NCc3nc4ccccc4[nH]3)nc(-c3ccc(C(=O)NC4CC4)cc3)nc21	.	77.7	.	.
CC(C)CN(CC(C)C)c1nc(-c2ccc([N+](=O)[O-])cc2)nc2ccccc12	.	.	.	.
Nc1nc2ccc(OC(F)(F)F)cc2s1	.	.	.	.
COc1ccccc1N1CCN(C(=O)CSc2nc3ccccc3c(=O)n2CCC(=O)NC2CCCCC2)CC1	.	46	.	.
CCOC(=O)c1ccc(Nc2c3c(nc4ccccc24)CCC3)cc1	.	42	.	.
Fc1ccccc1CSc1nnnn1-c1ccc2c(c1)OCO2	.	.	.	.
CC(=O)C(Cc1ccccc1)NC(=O)CN1C(=O)c2ccccc2C1=O (stereo not given)	.	.	.	.
CCOC(=O)C1=C(C)NC2=C(C(=O)c3ccccc32)C1c1cc(OC)c(OC)c(OC)c1 (stereo not given)	.	53	.	.
SMILES	FBW7 act	TEAD-YAP block	MITF inh	GPR151 ag
Oc1ccc(CCNc2cc(Nc3ncccn3)ncn2)cc1	.	42	.	.
Cc1cc(O)ccc1C1CCCCC1	.	.	.	.
Cc1ccc(C(=O)/C(=C\c2cccs2)c2nc3ccccc3o2)cc1	.	73	.	.
C=CCn1c(=NC(=O)c2ccccc2S(C)(=O)=O)sc2cc([N+](=O)[O-])ccc21	.	.	.	.
COc1cc(/C=N/NC(=O)Cn2c3ccccc3c(=O)c3ccccc32)ccc1O	.	53	.	.
COc1cc(OC)cc(-c2cc3nc4c(c(NCCCn5ccnc5)n3n2)CCCC4)c1	2.4	.	.	.
Cc1ccc(C(=O)n2nc(-c3ccco3)nc2N)cc1	.	.	.	.
O=C(CSc1nnnn1-c1cccc(F)c1)c1ccc2c(c1)OCCO2	.	78	.	.

Screens: PubChem, The Scripps Research Institute Molecular Screening Center
